Assay outcomes: PubChem BioAssay, Sanford-Burnham Center for Chemical Genomics
Only some compounds are listed: those with a hit (about 3% of all), similar ones and a draw of the others.
PPC-1+TRAIL kill = PPC-1 cancer cell killing with TRAIL present | PPC-1 cells + TRAIL, ATPLite viability luminescence | cell killing (% activity), % at 4 µM or 5 µM | actives 0.41% (n = 220,000);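 active = cell killing above 50% in the first pass at 4 µM, then a duplicate retest at 5 µM averaging 50% or more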;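 note: plate controls were cells with TRAIL plus DMSO for no effect and medium-only wells lacking cells for full effect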
TRAIL sens C8 = caspase-8 TRAIL sensitization; NB7+C8 cells + TRAIL, ATPlite viability luminescence; AID 624354; inhibition (viability loss, TRAIL sensitization), % at 10 µM; actives 1% (n = 360,000);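 active = compounds causing at least 50% loss of cell viability in the single-dose screen, relative to plate controls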
SENP6 inh = inhibitors of human SENP6 protease | inhibition, % at 10 µM | AID 2599 | Recombinant SENP6 catalytic domain, aminoluciferin luminescence | Q9GZR1 | actives 1.8% (n = 330,000);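 active = inhibition above about 50% at the single tested dose, limit read from the data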;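 note: plate controls were DMSO wells with enzyme for no effect and DMSO wells lacking enzyme for full effect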
Target sequence (Q9GZR1 628-1112 limits assumed): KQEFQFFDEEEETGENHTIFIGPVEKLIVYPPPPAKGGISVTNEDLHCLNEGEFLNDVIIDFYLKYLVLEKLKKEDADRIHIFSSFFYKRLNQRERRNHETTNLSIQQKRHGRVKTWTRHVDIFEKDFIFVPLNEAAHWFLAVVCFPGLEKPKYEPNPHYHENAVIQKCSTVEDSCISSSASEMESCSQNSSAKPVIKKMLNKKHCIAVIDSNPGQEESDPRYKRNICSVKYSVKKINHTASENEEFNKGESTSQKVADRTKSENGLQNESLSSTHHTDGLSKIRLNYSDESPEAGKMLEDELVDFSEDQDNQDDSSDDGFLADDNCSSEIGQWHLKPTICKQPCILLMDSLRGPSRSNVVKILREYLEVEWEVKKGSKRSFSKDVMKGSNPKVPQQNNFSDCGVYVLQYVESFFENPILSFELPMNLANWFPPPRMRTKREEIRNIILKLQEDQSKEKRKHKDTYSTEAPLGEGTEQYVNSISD
SENP8 block-1 = SENP8 protease inhibition. purified SENP8, Z-RLRGG-aminoluciferin cleavage, luminescence. inhibition, % at 10 µM. actives 1.2% (n = 330,000); in the data active = inhibition above about 50%
SENP7 inh = blocks the human protease SENP7. Q9BQF6. actives 1.5% (n = 330,000). AID 434973. recombinant SENP7, Z-RLRGG-aminoluciferin luminescence, 40 min. inhibition, % at 5 µM;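 active = inhibition above about 50% at the single test dose, limit read from the data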;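 note: plate controls were DMSO with enzyme for no effect and no enzyme buffer wells for full effect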
SENP8 block-2 = blocks human SENP8 cleavage of Nedd8 substrate | Q96LD8 | recombinant SENP8, Nedd8 substrate fluorescence | inhibition, % at 20 µM | actives 0.64% (n = 360,000) | AID 602440; in the data active = inhibition mostly above about 40%, no sharp cut-off; inactive = mostly below about 27%
SENP8 conf = human SENP8 inhibition, confirmed; shares compounds with SENP7 inh; Recombinant SENP8, Z-RLRGG-aminoluciferin luminescence, 60 min; inhibition, % at 12.5 µM; actives 40% (n = 6,200); AID 488912;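 active = mean inhibition across replicates above about 50%, limit read from the data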
SENP6 confirm = human SENP6 inhibition, confirmed | shares compounds with SENP7 inh | recombinant SENP6, Z-RLRGG-aminoluciferin luminescence | inhibition, % at 12.5 µM | actives 58% (n = 6,200) | AID 488915
SENP7 conf = human SENP7 inhibition, confirmed; inhibition, % at 12.5 µM; recombinant SENP7, Z-RLRGG-aminoluciferin luminescence, 40 min; actives 69% (n = 6,200); shares compounds with SENP7 inh
Casp3 SENP sel = selectivity test for SENP inhibitors: human caspase-3 inhibition; inhibition, % at 12.5 µM; actives 60% (n = 6,200); AID 488918; purified caspase-3, Z-DEVD-aminoluciferin luminescence, 60 min; shares compounds with SENP7 inh;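 active = mean inhibition above about 50%, limit read from the data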;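 note: plate controls were enzyme with DMSO for no effect and wells without caspase-3 for full effect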
SENP luc ctr = counter-screen for SENP inhibitors: luminescence interference; shares compounds with SENP7 inh; Pre-incubated SENP8/Z-RLRGG-aminoluciferin, luciferase luminescence interference; inhibition, % at 12.5 µM; actives 39% (n = 6,200); AID 488919;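 active = mean inhibition above about 50% when retested at one dose, limit read from the data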;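 note: plate controls were DMSO wells with completed reaction for no effect and substrate without enzyme for full effect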
* marks the source's active call; other numbers are inactive results.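 Rule for the calls, unless noted: active = mean inhibition above about 50% in the one-dose retest (limit read from the data); inactive = the rest.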

Results for CCOC(=O)c1cccc(NC(=O)CSc2nnc(-c3ccncc3)n2CCCOC)c1 ?
PPC-1+TRAIL kill: -6; TRAIL sens C8: 13; SENP6 inh: -20; SENP8 block-1: -8; SENP7 inh: 99*; SENP8 block-2: -1; SENP8 conf: -12; SENP6 confirm: -5; SENP7 conf: -5; Casp3 SENP sel: 2; SENP luc ctr: 3

What do the screens show for `O=C(COc1ccc2ccccc2c1)Nc1nccs1`?
PPC-1+TRAIL kill: 46; TRAIL sens C8: 57*; SENP6 inh: 61*; SENP8 block-1: 66*; SENP7 inh: 77*; SENP8 block-2: 3; SENP8 conf: 42; SENP6 confirm: 89*; SENP7 conf: 99*; Casp3 SENP sel: 81*; SENP luc ctr: 76*

Results for Cc1nn(Cc2ccccc2)c(C)c1C(=O)N1CCN(CC(=O)Nc2ccc(F)cc2)CC1 ?
TRAIL sens C8: 4; SENP6 inh: -3; SENP8 block-1: 0; SENP7 inh: 53*; SENP8 block-2: 13; SENP8 conf: -12; SENP6 confirm: -6; SENP7 conf: -6; Casp3 SENP sel: -2; SENP luc ctr: -7

How did CC(C)(C)Cc1c(-c2ccc(F)cc2)nc2ccc(Cl)cn12 do in these assays?
TRAIL sens C8: -2; SENP8 block-2: 11

Results for CC1Sc2ccc(C(=O)OCc3ccccc3Cl)cc2NC1=O (stereo not given) ?
TRAIL sens C8: -7; SENP6 inh: 55*; SENP8 block-1: 6; SENP7 inh: 70*; SENP8 block-2: -9; SENP8 conf: -24; SENP6 confirm: -11; SENP7 conf: -1; Casp3 SENP sel: 2; SENP luc ctr: -5

Results for Cc1occc1C(=O)Nc1ccc(OCc2ccccc2)cc1 ?
TRAIL sens C8: 35; SENP6 inh: 98*; SENP8 block-1: 96*; SENP7 inh: 100*; SENP8 block-2: -2; SENP8 conf: 90*; SENP6 confirm: 100*; SENP7 conf: 104*; Casp3 SENP sel: 99*; SENP luc ctr: 73*

How did CCC(=O)N(c1ccc(F)cc1)C1C=CS(=O)(=O)C1 (stereo not given) do in these assays?
PPC-1+TRAIL kill: 4; TRAIL sens C8: 14; SENP6 inh: 6; SENP8 block-1: -22; SENP7 inh: 95*; SENP8 block-2: 8; SENP8 conf: 4; SENP6 confirm: 4; SENP7 conf: 0; Casp3 SENP sel: 0; SENP luc ctr: -1

What do the screens show for `Cc1ccc(-c2cc(-c3cccc(F)c3)n[nH]2)c(O)c1`?
PPC-1+TRAIL kill: 26; TRAIL sens C8: 8; SENP6 inh: 78*; SENP8 block-1: 41; SENP7 inh: 44; SENP8 block-2: 26; SENP8 conf: 75*; SENP6 confirm: 72*; SENP7 conf: 87*; Casp3 SENP sel: 13; SENP luc ctr: 19

Results for Cc1ccccc1N1C(=O)c2cccc3cccc(c23)C1=O ?
TRAIL sens C8: 11; SENP6 inh: -11; SENP8 block-1: 7; SENP7 inh: 4; SENP8 block-2: -11

What do the screens show for `COc1ccc(NC(=O)C2CCCO2)cc1` (stereo not given)?
PPC-1+TRAIL kill: 28; TRAIL sens C8: 13; SENP6 inh: -5; SENP8 block-1: 2; SENP7 inh: 6; SENP8 block-2: 18

What do the screens show for `COC(=O)c1ccc(CSc2nc3ccccc3o2)cc1`?
PPC-1+TRAIL kill: -4; TRAIL sens C8: 3; SENP6 inh: 85*; SENP8 block-1: 87*; SENP7 inh: 91*; SENP8 block-2: 16; SENP8 conf: -24; SENP6 confirm: 91*; SENP7 conf: 100*; Casp3 SENP sel: 80*; SENP luc ctr: 65*

How did COc1ccc(CNC(=O)Nc2nc(C(N)Cc3ccc(C(F)(F)F)cc3)cs2)cc1 (stereo not given) do in these assays?
TRAIL sens C8: 19; SENP8 block-2: 2

What do the screens show for `Cc1ccsc1C(=O)OCC(=O)NCCNC(=O)COC(=O)c1sccc1C`?
TRAIL sens C8: -6; SENP6 inh: -1; SENP8 block-1: 3; SENP7 inh: 5; SENP8 block-2: 1

How did C=CCNC(=O)C1CC(=O)N(c2ccc(OCc3ccc(F)cc3)cc2)C1 (stereo not given) do in these assays?
TRAIL sens C8: -3; SENP6 inh: 92*; SENP8 block-1: 79*; SENP7 inh: 91*; SENP8 block-2: 8; SENP8 conf: 65*; SENP6 confirm: 86*; SENP7 conf: 96*; Casp3 SENP sel: 88*; SENP luc ctr: 23

What do the screens show for `COc1cc(OC)c(C2CC(=O)N3CN(c4ccccc4)CSC3=C2C#N)cc1OC` (stereo not given)?
PPC-1+TRAIL kill: 4; TRAIL sens C8: -16; SENP6 inh: 12; SENP8 block-1: 1; SENP7 inh: 8; SENP8 block-2: 0

How did CCOC(=O)c1cc[nH]c1C do in these assays?
PPC-1+TRAIL kill: -9; TRAIL sens C8: 3; SENP6 inh: 12; SENP8 block-1: -2; SENP7 inh: 12; SENP8 block-2: 10

What do the screens show for `Cc1ccc(C(=O)Nc2ccc(F)cc2)o1`?
PPC-1+TRAIL kill: 2; TRAIL sens C8: 5; SENP6 inh: 21; SENP8 block-1: -12; SENP7 inh: 9; SENP8 block-2: 27

Results for c1ccc(-c2nc(-c3ccc(-c4ccon4)s3)no2)cc1 ?
PPC-1+TRAIL kill: 5; TRAIL sens C8: 4; SENP6 inh: 55*; SENP8 block-1: 40; SENP7 inh: 80*; SENP8 block-2: -70; SENP8 conf: 25; SENP6 confirm: 26; SENP7 conf: 20; Casp3 SENP sel: 19; SENP luc ctr: 18

How did CNS(=O)(=O)c1cccc(C(=O)NCC(c2cccs2)N2CCOCC2)c1 (stereo not given) do in these assays?
TRAIL sens C8: -10; SENP6 inh: -22; SENP8 block-1: -10; SENP7 inh: -7; SENP8 block-2: 12
